Inconclusive results are not listed. The source made the active and inactive calls. Unless noted, the call rests on the fitted dose curve; in most records, active means well fitted curve in the direction sought with a large enough effect; inconclusive means small, poorly fitted or top-dose-only effect, or another doubt; inactive means no such curve, though single readings can be large; an effect the other way counts as inactive or inconclusive.
What was measured:
[1] = Cytometric Cell-Based qHTS for Inhibitors of the mTORC1 Signaling Pathway in MEF (Tsc2-/-, p53-/-) Cells (AID 2660);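 further: Tsc2 and p53 null MEFs carrying empty vector with compound for 24 h; percent of cells above a phospho-rpS6 to PI ratio cutoff in each well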
In short: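 Cells are plated, treated with compound for 24 hrs at 37 degree Celsius, then fixed, blocked and immunostained for phospho-rpS6 Ser235/236. Propidium iodide counterstain follows. Per-well % positive cells is derived from the PI-normalized phospho-S6 signal.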

[2] = High Content Imaging Cell-Based qHTS for Inhibitors of the mTORC1 Signaling Pathway in MEF (Tsc2-/-, p53-/-) Cells (AID 2666); conditions: at 38.3 µM (top of the series);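 further: percent of cells scored positive for phospho-rpS6 Ser235/236 immunostaining by imaging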
In short: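 Inhibition of rpS6 phosphorylation is measured by immunofluorescence imaging in empty-vector Tsc2-/-, p53-/- mouse embryonic fibroblasts after 24 hrs compound exposure at 37 degree Celsius. Results are reported as % positive cells per well.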

[3] = High Content Imaging Cell-Based qHTS for Inhibitors of the mTORC1 Signaling Pathway in MEF Cells (AID 2667);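 further: Tsc2-/- p53-/- MEFs stably re-expressing wild-type Tsc2 exposed 24 h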
In short: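 Fixed-cell imaging of phospho-S6 (Ser235/236, Alexa-488) after 24 hrs of compound treatment at 37 degree Celsius. Signal was normalized to Hoechst, and thresholds from the highest and lowest wells split cells into % active versus % non-active.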

[4] = Cytometry Cell-Based qHTS for Inhibitors of the mTORC1 Signaling Pathway in MEF cells (AID 2668);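 further: Tsc2-/- p53-/- mouse embryonic fibroblasts stably re-expressing wild-type Tsc2; percent cells positive for phospho-rpS6 Ser235/236 relative to propidium iodide stain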
In short: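 Pathway inhibition in WT Tsc2-rescued Tsc2-/-, p53-/- MEFs is measured as the Alexa-488 phospho-rpS6 to propidium iodide intensity ratio after 24 hrs of compound at 37 degree Celsius. PI-stained cell number gives viability.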

[5] = molecular target: Ubiquitin carboxyl-terminal hydrolase 2 (Homo sapiens) (UniProt O75604); assay: qHTS Validation Assay for Inhibitors of Ubiquitin-specific Protease USP2a Using CHOP2 as the Reporter (AID 463106)
Ubiquitin carboxyl-terminal hydrolase 2 (Homo sapiens), sequence (O75604 whole entry, looked up): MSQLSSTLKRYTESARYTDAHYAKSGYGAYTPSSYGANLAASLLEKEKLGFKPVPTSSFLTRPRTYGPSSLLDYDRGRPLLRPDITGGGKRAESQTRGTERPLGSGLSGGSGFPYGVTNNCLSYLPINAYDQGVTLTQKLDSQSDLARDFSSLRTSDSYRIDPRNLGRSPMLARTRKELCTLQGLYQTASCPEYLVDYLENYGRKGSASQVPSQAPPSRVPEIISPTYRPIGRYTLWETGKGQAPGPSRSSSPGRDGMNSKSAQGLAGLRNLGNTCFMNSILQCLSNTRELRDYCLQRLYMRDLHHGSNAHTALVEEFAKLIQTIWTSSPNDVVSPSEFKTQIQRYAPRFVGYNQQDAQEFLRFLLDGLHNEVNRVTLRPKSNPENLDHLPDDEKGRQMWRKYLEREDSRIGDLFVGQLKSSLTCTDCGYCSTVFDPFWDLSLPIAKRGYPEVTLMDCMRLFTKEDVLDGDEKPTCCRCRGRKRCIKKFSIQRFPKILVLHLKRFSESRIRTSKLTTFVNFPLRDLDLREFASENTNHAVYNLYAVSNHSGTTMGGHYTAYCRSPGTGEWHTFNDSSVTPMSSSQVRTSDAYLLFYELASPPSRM
In short: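 Inhibition is expressed relative to NEM as the full-inhibition control, with concentration-response curves classed by fit quality, magnitude and activity. Enzyme (USP2 core, 10nM) meets 25nM Ub-CHOP2 after compound preincubation; readings are taken at 60min.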

[6] = molecular target: Tumor susceptibility gene 101 protein (Homo sapiens) (UniProt Q99816); assay: qHTS Validation Assay for Iinhibitors of HIV-1 Budding by Blocking the Interaction of PTAP/TSG101 (AID 485342; calls by dose curve)
In short: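 Fluorescence anisotropy measured PTAP-Tsg101 interaction. Final concentrations were 10 uM protein domain and 50 nM labeled peptide, equilibrated 20 min at room temperature.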

[7] = molecular target: Beta-2 adrenergic receptor (Homo sapiens) (UniProt P07550); assay: qHTS validation assay of beta-arrestin-biased ligands of beta2-adrenergic receptor (AID 485366)
Beta-2 adrenergic receptor (Homo sapiens), sequence (P07550 whole entry, looked up): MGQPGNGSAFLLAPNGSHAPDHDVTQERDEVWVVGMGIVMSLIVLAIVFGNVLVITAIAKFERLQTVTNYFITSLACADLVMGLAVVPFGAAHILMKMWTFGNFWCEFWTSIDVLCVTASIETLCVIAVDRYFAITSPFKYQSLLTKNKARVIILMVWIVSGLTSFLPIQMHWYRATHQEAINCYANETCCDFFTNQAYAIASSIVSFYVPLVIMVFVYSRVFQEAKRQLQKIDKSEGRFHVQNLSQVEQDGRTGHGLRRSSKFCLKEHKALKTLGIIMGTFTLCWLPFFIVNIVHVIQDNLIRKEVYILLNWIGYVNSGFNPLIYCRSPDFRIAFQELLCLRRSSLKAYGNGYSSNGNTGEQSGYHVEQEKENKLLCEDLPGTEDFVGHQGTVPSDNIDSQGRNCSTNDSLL
In short: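 Compound series up to 46 microM applied to beta2-AR/beta-arrestin Tango cells, 18 hr, 37 degrees C, 5% CO2. Read-out: tTA-driven luciferase luminescence, converted to %Activity; concentration-response curves assigned curve classes.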

[8] = molecular target: Thioredoxin reductase 1, cytoplasmic (Rattus norvegicus) (UniProt O89049); assay: qHTS Assay for Substrates of Mammalian Selenoprotein Thioredoxin Reductase 1 (TrxR1) (AID 488772);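 further: a drop in NADPH fluorescence below the no-compound background marks a TrxR1 substrate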
Thioredoxin reductase 1, cytoplasmic (Rattus norvegicus), sequence (O89049 whole entry, looked up): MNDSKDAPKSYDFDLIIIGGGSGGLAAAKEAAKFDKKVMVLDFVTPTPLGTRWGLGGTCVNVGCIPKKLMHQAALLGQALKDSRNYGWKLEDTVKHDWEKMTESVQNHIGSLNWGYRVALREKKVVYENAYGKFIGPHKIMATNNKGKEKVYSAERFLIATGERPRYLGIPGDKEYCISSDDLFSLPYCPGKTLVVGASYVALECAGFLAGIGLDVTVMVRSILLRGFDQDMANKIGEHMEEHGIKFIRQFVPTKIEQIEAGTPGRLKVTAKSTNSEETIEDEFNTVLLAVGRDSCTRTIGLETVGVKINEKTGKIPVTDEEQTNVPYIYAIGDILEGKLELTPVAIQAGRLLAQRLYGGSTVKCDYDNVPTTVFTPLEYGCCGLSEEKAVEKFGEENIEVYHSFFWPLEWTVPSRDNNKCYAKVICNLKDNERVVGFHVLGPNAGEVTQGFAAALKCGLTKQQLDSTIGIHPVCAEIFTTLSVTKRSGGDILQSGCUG
In short: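 In this dual-purpose format, potential substrates are identified from the first fluorescence read after selenite addition, not from the 8-minute delta. Rat enzyme is preincubated with NADPH and then with compound at ~22 deg C.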

[9] = molecular target: Thioredoxin reductase 1, cytoplasmic (Rattus norvegicus) (UniProt O89049); assay: qHTS Assay for Inhibitors of Mammalian Selenoprotein Thioredoxin Reductase 1 (TrxR1) (AID 488773); conditions: Potency: inhibition;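 further: drop in NADPH fluorescence over an 8 min run after selenite addition; nearly all actives have a fitted effect of over 40% in size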
In short: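 Inhibition is scored from the loss of NADPH fluorescence between first and last reads of an 8-min kinetic run. Selenite (400 uM) was the substrate, added after 15 min compound preincubation at room temperature.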

[10] = molecular target: Flap endonuclease 1 (Homo sapiens) (UniProt P39748); assay: qHTS Validation Assay for the Inhibitors of Human Flap endonuclease 1 (FEN1) (AID 488816)
Flap endonuclease 1 (Homo sapiens), sequence (P39748 whole entry, looked up): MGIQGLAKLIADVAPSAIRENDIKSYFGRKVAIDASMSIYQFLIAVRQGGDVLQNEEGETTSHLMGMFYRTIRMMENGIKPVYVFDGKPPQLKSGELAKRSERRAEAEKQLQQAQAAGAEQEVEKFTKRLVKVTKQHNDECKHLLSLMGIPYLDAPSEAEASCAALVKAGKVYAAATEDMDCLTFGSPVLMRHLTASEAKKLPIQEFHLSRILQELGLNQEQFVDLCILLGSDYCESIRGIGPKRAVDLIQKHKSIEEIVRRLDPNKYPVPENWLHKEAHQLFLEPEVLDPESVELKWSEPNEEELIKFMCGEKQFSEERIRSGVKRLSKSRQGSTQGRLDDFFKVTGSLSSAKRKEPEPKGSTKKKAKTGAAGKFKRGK
In short: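 Steps: add FEN1 (10 nM reagent) or buffer only; pin compounds; hold 15 min at room temperature; start with substrate, 50 nM final; read at 0 and 15 min; correct, normalize and fit a four-parameter Hill curve.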

[11] = molecular target: M-phase phosphoprotein 8 (Homo sapiens) (UniProt Q99549); assay: qHTS Validation Assay for Inhibitors for MPP8 Chromodomain Interactions with Methylated Histone Tails (AID 488949);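 further: AlphaScreen signal from MPP8 chromodomain bound to biotinylated H3K9me3 peptide; top concentration of the series differs between compounds; nearly all actives have a fitted effect of over 55% in size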
In short: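 Disruption of the preformed MPP8–trimethyl-H3K9 peptide complex (both 50 nM, 30 min, RT) is measured after 30 min compound exposure, using AlphaScreen proximity beads; aurintricarboxylic acid titration serves as plate control.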

[12] = molecular target: Methanococcus maripaludis chaperonin (MmCpn) (UniProt Q6LX38); assay: High-Throughput Screening for Modulators of Cytosolic Chaperonin Activity: MmCpn Primary Screen (AID 488978);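 further: 50 nM MmCpn enzyme hydrolysing 30 µM ATP at 37 °C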
Methanococcus maripaludis chaperonin (MmCpn), sequence (Q6LX38 1-543): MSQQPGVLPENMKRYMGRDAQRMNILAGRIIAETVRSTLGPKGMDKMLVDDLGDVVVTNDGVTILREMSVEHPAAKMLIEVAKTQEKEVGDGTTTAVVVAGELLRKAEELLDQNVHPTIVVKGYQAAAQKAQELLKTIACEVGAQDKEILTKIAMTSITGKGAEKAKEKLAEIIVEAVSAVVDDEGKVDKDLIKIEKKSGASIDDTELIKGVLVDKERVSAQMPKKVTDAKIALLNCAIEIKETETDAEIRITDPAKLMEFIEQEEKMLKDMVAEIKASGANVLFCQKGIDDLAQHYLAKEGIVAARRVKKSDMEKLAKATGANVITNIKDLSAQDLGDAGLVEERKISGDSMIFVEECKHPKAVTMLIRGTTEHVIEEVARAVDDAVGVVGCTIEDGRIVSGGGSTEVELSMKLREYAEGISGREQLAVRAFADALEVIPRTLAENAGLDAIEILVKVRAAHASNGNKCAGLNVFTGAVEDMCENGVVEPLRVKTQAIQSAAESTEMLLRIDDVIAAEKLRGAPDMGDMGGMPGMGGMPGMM
In short: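 Measures ATPase turnover of the M. maripaludis chaperonin (50 nM final) against 30 uM ATP over 10 min at 37C, with compound added 5 min beforehand at room temperature. ADP is quantified by HTRF immunodetection.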

[13] = molecular target: D(1A) dopamine receptor (Homo sapiens) (UniProt P21728); assay: HTS Assay for Allosteric Agonists of the Human D1 Dopamine Receptor: Primary Screen for Agonists (AID 488981)
D(1A) dopamine receptor (Homo sapiens), sequence (P21728 whole entry, looked up): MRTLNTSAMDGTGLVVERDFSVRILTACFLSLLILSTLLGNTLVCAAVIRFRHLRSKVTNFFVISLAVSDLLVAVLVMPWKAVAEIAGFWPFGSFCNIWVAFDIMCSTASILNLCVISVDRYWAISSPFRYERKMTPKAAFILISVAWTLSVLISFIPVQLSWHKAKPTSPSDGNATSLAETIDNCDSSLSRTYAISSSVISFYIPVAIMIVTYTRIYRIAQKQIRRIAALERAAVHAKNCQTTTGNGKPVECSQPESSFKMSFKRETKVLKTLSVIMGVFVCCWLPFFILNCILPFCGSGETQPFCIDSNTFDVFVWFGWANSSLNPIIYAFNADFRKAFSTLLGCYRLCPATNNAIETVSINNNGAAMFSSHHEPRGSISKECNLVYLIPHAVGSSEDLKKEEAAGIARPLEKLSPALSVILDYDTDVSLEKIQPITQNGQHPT
In short: (§1)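 Tetracycline-induced HEK293 T-REx cells force-coupled to calcium signalling were incubated overnight at 30 C and dye-loaded at room temperature. Calcium flux over 180 s after compound addition flagged agonists; a further 180 s read after EC20 dopamine flagged potentiators.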

[14] = molecular target: D(1A) dopamine receptor (Homo sapiens) (UniProt P21728); assay: HTS Assay for Allosteric Agonists of the Human D1 Dopamine Receptor: Primary Screen for Potentiators (AID 488982)
In short: as §1

[15] = molecular target: D(1A) dopamine receptor (Homo sapiens) (UniProt P21728); assay: HTS Assay for Allosteric Agonists of the Human D1 Dopamine Receptor: Primary Screen for Antagonists (AID 488983);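 further: calcium flux response to an EC80 dopamine challenge measured with no-wash dye; nearly all actives have a fitted effect of over 65% in size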
In short: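 In this primary screen, compounds are applied to calcium-dye-loaded HEK293 T-REx cells with force-coupled D1 expression induced overnight at 30 C. An EC80 of dopamine follows the 180 s compound phase, and calcium is monitored for a further 180 s.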

[16] = Validation screen for small molecules that induce genotoxicity in human embryonic kidney (HEK293T) cells expressing luciferase-tagged ELG1 (AID 493106)
In short: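 In this validation screen, increased ELG1-luciferase signal flags compounds causing genetic stress. HEK293T reporter cells are treated 16 hr (37 °C, 5% CO2), developed with ONE-Glo for 30 min at room temperature, and imaged on a CCD-based reader.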

[17] = molecular target: ATPase family AAA domain-containing protein 5 (Homo sapiens) (UniProt Q96QE3); assay: Validation screen for small molecules that inhibit ELG1-dependent DNA repair in human embryonic kidney (HEK293T) cells expressing luciferase-tagged ELG1 (AID 493107);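 further: cells co-treated with the DNA-damaging agent 5-fluorouridine alongside compound; inhibitors lower the ELG1-luciferase luminescence signal; nearly all actives have a fitted effect of over 70% in size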
In short: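 Compounds reducing 5-fluorouridine-driven ELG1-luciferase signal in HEK293T cells were scored; exposure lasted 16 hr at 37 °C with luminescence detected via ONE-Glo.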

[18] = Nrf2 qHTS screen for inhibitors: Validation (AID 493153; active means well fitted inhibition curve with a large enough effect in the main read-out, with a control signal flat, not every such curve was filed as active); conditions: viability change: measured here: cytotoxicity max response
In short: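 In this counterscreened reporter format, each well gives two signals: CellTiter-Fluor fluorescence for cytotoxicity and ARE-luciferase luminescence for Nrf2 function. A549 ARE_Fluc cells in 5% FBS OPTI-MEM were exposed to compound titrations for 18-24 h.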

[19] = qHTS for Inhibitors of Cell Surface uPA Generation: Validation Assay (AID 493164);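 further: RAW 264.7 macrophage cells exposed to compound for 18 h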
In short: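 Compounds are titrated over seven points (2.45 nM–38.3 uM final) onto pre-plated RAW 264.7 cells and incubated for 18 h. Retained intracellular ATP, measured with ATP-Lite, indicates blocked lethal factor entry.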

[20] = molecular target: Peptidyl-prolyl cis-trans isomerase NIMA-interacting 1 (Homo sapiens) (UniProt Q13526); assay: qHTS Validation Assay to Find Inhibitors of Pin1 (AID 504536; active means well fitted inhibition curve with a large enough effect in the polarisation, with a control signal flat, not every such curve was filed as active; the % refers to the polarisation)
Peptidyl-prolyl cis-trans isomerase NIMA-interacting 1 (Homo sapiens), sequence (Q13526 whole entry, looked up): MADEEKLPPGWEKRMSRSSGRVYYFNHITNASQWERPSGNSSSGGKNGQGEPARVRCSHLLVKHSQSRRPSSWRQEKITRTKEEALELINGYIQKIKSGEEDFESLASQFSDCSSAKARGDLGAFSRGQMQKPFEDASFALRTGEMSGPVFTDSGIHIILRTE
In short: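 Fluorescence polarization competition: compounds (titration) displace HiFluor-488-labeled Pin1-1b peptide from Pin1 (0.3 uM final) in pH 7.5 HEPES buffer with DTT, 10 min at room temperature; %Activity normalized to no-enzyme wells, curves fitted.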

[21] = molecular target: Phosphoglycerate kinase, glycosomal (Trypanosoma brucei brucei) (UniProt P07378); assay: qHTS Validation Assay to Find Inhibitors of Phosphoglycerate Kinase (AID 504547)
Phosphoglycerate kinase, glycosomal (Trypanosoma brucei brucei), sequence (P07378 whole entry, looked up): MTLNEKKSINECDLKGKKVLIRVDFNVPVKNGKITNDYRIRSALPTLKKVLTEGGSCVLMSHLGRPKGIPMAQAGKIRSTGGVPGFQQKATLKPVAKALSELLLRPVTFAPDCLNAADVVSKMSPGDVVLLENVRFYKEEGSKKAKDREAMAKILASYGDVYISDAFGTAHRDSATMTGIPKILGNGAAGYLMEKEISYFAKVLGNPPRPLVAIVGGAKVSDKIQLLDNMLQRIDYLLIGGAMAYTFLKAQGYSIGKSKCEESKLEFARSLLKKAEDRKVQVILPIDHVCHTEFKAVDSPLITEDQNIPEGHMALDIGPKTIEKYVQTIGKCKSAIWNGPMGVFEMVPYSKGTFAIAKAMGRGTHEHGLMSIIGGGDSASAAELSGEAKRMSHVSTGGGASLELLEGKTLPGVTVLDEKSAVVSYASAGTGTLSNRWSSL
In short: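 In TEA buffer (100mM, pH 7.6) containing 5mM MgCl2 and 0.01% Tween-20, the GAPDH-coupled PGK reaction proceeded for 60 minutes at room temperature before a single luminescence reading using Kinase-Glo Plus.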

[22] = molecular target: phosphoglycerate mutase (Leishmania major) (UniProt Q4Q090); assay: qHTS Validation Assay to Find Inhibitors of Phosphoglycerate Mutase (AID 504548)
In short: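 Luminescent end-point read-out via Kinase-GloPlus after a 10-minute development. Reaction: 1.25nM Leishmania major PGAM with substrate and compound, 45 minutes at room temperature in TEA buffer (pH 7.6) with MgCl2 and Tween-20.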

[23] = molecular target: Ubiquitin carboxyl-terminal hydrolase 1 (Homo sapiens) (UniProt O94782); assay: Inhibitors of USP1/UAF1: Pilot qHTS (AID 504865);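 further: rhodamine fluorescence freed from ubiquitin-rhodamine substrate followed over time; top concentration of the series differs between compounds; nearly all actives have a fitted effect of over 35% in size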
In short: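 Kinetic fluorescence assay: 1nM USP1/UAF1, 15 min compound preincubation, then 150nM Ub-Rho; 480/540 nm.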

[24] = qHTS for Inhibitors of ATXN expression: Validation (AID 588378); further: nearly all actives have a fitted effect of over 75% in size
In short: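 Validation of ATXN2 expression inhibitors uses a cell-based luciferase fusion reporter in HEK293 cells, with 24 h compound exposure and paired viability (fluorescence) and reporter (luminescence) end-point reads.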

[25] = molecular target: Glutaminase kidney isoform, mitochondrial (Homo sapiens) (UniProt O94925); assay: qHTS for Inhibitors of Glutaminase (GLS): LOPAC Validation (AID 624146);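 further: glutamate product detected by oxidase and peroxidase coupled Amplex red fluorescence gain; nearly all actives have a fitted effect of over 60% in size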
Glutaminase kidney isoform, mitochondrial (Homo sapiens), sequence (O94925 whole entry, looked up, canonical isoform): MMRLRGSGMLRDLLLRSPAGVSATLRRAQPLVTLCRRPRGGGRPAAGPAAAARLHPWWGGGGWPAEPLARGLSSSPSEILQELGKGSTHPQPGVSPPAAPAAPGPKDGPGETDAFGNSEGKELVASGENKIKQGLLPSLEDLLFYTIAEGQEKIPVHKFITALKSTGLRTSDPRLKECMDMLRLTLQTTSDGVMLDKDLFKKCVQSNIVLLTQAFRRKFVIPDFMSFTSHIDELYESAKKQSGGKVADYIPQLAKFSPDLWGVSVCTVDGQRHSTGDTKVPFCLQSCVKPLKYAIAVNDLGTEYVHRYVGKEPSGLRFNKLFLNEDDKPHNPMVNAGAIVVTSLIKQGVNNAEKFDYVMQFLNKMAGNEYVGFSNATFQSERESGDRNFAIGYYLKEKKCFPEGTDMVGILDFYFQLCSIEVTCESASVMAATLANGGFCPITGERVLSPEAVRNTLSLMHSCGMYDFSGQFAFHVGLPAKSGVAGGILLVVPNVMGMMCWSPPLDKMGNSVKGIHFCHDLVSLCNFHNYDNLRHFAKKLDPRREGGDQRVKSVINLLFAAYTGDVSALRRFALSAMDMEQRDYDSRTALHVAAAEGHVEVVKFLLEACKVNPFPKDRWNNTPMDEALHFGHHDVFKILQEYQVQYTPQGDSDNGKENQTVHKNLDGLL
In short: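 Assay buffer: 45 mM KH2PO4 pH 8.2, 0.02% Tween-20. hKGA acts on L-glutamine (1 mM solution added); product glutamate is reported by an oxidase/peroxidase Amplex Red coupling, with fluorescence taken at baseline and 30 min.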

[26] = molecular target: Glucagon-like peptide 1 receptor (Homo sapiens) (UniProt P43220); assay: qHTS of GLP-1 Receptor Agonists: LOPAC Validation (AID 624148);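 further: higher luminescence signal means agonism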
Glucagon-like peptide 1 receptor (Homo sapiens), sequence (P43220 whole entry, looked up): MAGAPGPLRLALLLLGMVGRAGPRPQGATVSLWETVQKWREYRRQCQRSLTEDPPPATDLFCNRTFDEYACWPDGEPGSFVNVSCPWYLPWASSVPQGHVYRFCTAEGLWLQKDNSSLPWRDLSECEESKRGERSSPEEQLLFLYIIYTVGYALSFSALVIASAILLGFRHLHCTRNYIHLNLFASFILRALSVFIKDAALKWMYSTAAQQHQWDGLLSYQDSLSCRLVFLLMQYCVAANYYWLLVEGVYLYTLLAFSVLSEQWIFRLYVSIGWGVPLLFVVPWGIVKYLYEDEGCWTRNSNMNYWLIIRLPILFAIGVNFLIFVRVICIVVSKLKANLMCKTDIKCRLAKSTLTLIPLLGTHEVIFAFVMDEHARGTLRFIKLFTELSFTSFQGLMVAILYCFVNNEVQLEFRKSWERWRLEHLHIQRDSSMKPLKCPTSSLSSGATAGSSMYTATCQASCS
In short: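 HEK293 cells stably co-expressing a cAMP-responsive luciferase reporter and a hypersensitive GLP-1R were plated 12 h at 37 °C and exposed to compounds for 4-6 hr at 37 °C, 5% CO2. Luminescence was read 12 min after adding detection reagent.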

CN1C2CCCC1CC(NC(=O)c1nn(C)c3ccccc13)C2 (configuration not stated)
inactive: outcome [1] | outcome [2] | Potency [3] | Potency [4] | Potency [5] | outcome [6] | outcome [7] | outcome [8] | Potency [9] | Potency [10] | Potency [11] | outcome [12] | outcome [13] | outcome [14] | outcome [15] | Potency [16] | Potency [17] | outcome [18] | outcome [19] | Potency [20] | Potency [21] | outcome [22] | Potency [23] | Potency [24] | Potency [25] | outcome [26]
0.0672%: viability change [18]

Source: PubChem BioAssay (NCATS)
